The source of these data is PubChem BioAssay (EPA / NIEHS).

The source made the active and inactive calls. How the source made its calls: active means hit-call score of the fitted dose curve at least 0.9, where 1 is the maximum; inactive means score below 0.9.

Read-out in experiment [1]: Interleukin-8 (IL8), CXCL8 (gene 3576)
Briefly: BSK_CASM3C_IL8: BioMAP Diversity Plus: CASM3C Assay for Interleukin-8 (IL8) Biomarker Activity (AID 2283042).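 Further: IL-8 protein level quantified by ELISA.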 Particulars: primary human coronary artery smooth muscle cells; actives raise or lower the signal.

Read-out in experiment [2]: Human Leukocyte Antigen - DR isotype (HLADR), HLA-DRA (gene 3122)
Briefly: BSK_CASM3C_HLADR: BioMAP Diversity Plus: CASM3C Assay for Human Leukocyte Antigen - DR isotype (HLADR) Biomarker Activity (AID 2283043).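 Further: cell-surface HLA-DR protein level quantified by ELISA.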 The note with it: primary human coronary artery smooth muscle cells; actives raise or lower the signal.

Read-out in experiment [3]: Macrophage colony-stimulating factor (MCSF), CSF1 (gene 1435)
Nature of the experiment: BSK_CASM3C_MCSF: BioMAP Diversity Plus: CASM3C Assay for Macrophage colony-stimulating factor (MCSF) Biomarker Activity (AID 2283044).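 Further: M-CSF protein amount quantified by ELISA after 24 h exposure.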 The note with it: primary human coronary artery smooth muscle cells; actives raise or lower the signal.

Read-out in experiment [4]: Low-density lipoprotein receptor (LDLR), LDLR (gene 3949)
Briefly: BSK_CASM3C_LDLR: BioMAP Diversity Plus: CASM3C Assay for Low-density lipoprotein receptor (LDLR) Biomarker Activity (AID 2283045).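 Further: LDLR protein level on the cell surface quantified by ELISA.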 Particulars: primary human coronary artery smooth muscle cells; actives raise or lower the signal.

Read-out in experiment [5]: Monocyte Chemoattractant Protein-1 (MCP1), CCL2 (gene 6347)
Nature of the experiment: BSK_CASM3C_MCP1: BioMAP Diversity Plus: CASM3C Assay for Monocyte Chemoattractant Protein-1 (MCP1) Biomarker Activity (AID 2283046).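 Further: MCP-1 level quantified by ELISA 24 h after dosing.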 Particulars: primary human coronary artery smooth muscle cells; actives raise or lower the signal.

The nature of experiment [6]: BSK_CASM3C_Proliferation: Cell Proliferation Assessment in the BioMAP Diversity Plus: CASM3C Assay (AID 2283047).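 Further: sulforhodamine B total protein stain as relative cell number at 560 nm; sub-confluent cells exposed 48 h before staining; fitted both ways against DMSO so gain or loss of cell number.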 The note with it: primary human coronary artery smooth muscle cells.
Read-out in experiment [7]: Monokine induced gamma interferon (MIG), CXCL9 (gene 4283)
Nature of the experiment: BSK_CASM3C_MIG: BioMAP Diversity Plus: CASM3C Assay for Monokine induced gamma interferon (MIG) Biomarker Activity (AID 2283048).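 Further: MIG protein level measured by ELISA.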 Particulars: primary human coronary artery smooth muscle cells; actives raise or lower the signal.

Read-out in experiment [8]: serum amyloid A (SAA), SAA1 (gene 6288)
Nature of the experiment: BSK_CASM3C_SAA: BioMAP Diversity Plus: CASM3C Assay for serum amyloid A (SAA) Biomarker Activity (AID 2283049).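 Further: SAA protein level quantified by ELISA.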 The note with it: primary human coronary artery smooth muscle cells; actives raise or lower the signal.

Experiment [9] can be described thus: BSK_CASM3C_SRB: Viability Assessment in the BioMAP Diversity Plus: CASM3C Assay (AID 2283050).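 Further: total protein by SRB staining as cytotoxicity measure in parallel cultures; cells exposed to compound for 24 h.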 Particulars: primary human coronary artery smooth muscle cells.
Read-out in experiment [10]: Thrombomodulin, THBD (gene 7056)
Nature of the experiment: BSK_CASM3C_Thrombomodulin: BioMAP Diversity Plus: CASM3C Assay for Thrombomodulin Biomarker Activity (AID 2283051).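 Further: thrombomodulin protein level measured by ELISA 24 h after dosing.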 The note with it: primary human coronary artery smooth muscle cells; actives raise or lower the signal.

Read-out in experiment [11]: Tissue Factor, F3 (gene 2152)
Nature of the experiment: BSK_CASM3C_TissueFactor: BioMAP Diversity Plus: CASM3C Assay for Tissue Factor Biomarker Activity (AID 2283052).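 Further: cell surface tissue factor protein level read by ELISA.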 Particulars: primary human coronary artery smooth muscle cells; actives raise or lower the signal.

Read-out in experiment [12]: Interferon-gamma inducible Protein 10 (IP10), CXCL10 (gene 3627)
Nature of the experiment: BSK_hDFCGF_IP10: BioMAP Diversity Plus: hDFCGF Assay for Interferon-gamma inducible Protein 10 (IP10) Biomarker Activity (AID 2283053). The note with it: primary human foreskin fibroblasts; actives raise or lower the signal. In a few lines: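 ELISA read-out of IP-10 (CXCL10) from primary human skin fibroblasts, 24 h after compound addition. Gain or loss of signal versus DMSO baseline, bidirectional curve fitting.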

Read-out in experiment [13]: Urokinase-type plasminogen activator receptor (uPAR), PLAUR (gene 5329)
Briefly: BSK_CASM3C_uPAR: BioMAP Diversity Plus: CASM3C Assay for Urokinase-type plasminogen activator receptor (uPAR) Biomarker Activity (AID 2283054).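 Further: cell-surface uPAR protein level quantified by ELISA.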 The note with it: primary human coronary artery smooth muscle cells; actives raise or lower the signal.

Read-out in experiment [14]: Vascular cell adhesion molecule 1 (VCAM1), VCAM1 (gene 7412)
Briefly: BSK_CASM3C_VCAM1: BioMAP Diversity Plus: CASM3C Assay for Vascular cell adhesion molecule 1 (VCAM1) Biomarker Activity (AID 2283055).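 Further: VCAM-1 protein level quantified by ELISA on the cells.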 The note with it: primary human coronary artery smooth muscle cells; actives raise or lower the signal.

Read-out in experiment [15]: Collagen III, COL3A1 (gene 1281)
Nature of the experiment: BSK_hDFCGF_CollagenIII: BioMAP Diversity Plus: hDFCGF Assay for Collagen III Biomarker Activity (AID 2283056). Particulars: primary human foreskin fibroblasts; actives raise or lower the signal. In a few lines: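 Human foreskin primary fibroblasts were exposed to test chemicals for 24 h, after which collagen III was quantified by ELISA. Activity was fitted bidirectionally against DMSO as negative control and baseline.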

Read-out in experiment [16]: Epidermal growth factor receptor (EGFR), EGFR (gene 1956)
Nature of the experiment: BSK_hDFCGF_EGFR: BioMAP Diversity Plus: hDFCGF Assay for Epidermal growth factor receptor (EGFR) Biomarker Activity (AID 2283057). The note with it: primary human foreskin fibroblasts; actives raise or lower the signal. The gist of the method:
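ELISA readout of EGFR on human dermal fibroblasts (primary foreskin cells), 24 h post-dosing; bidirectional curve fit vs DMSO baseline, gain or loss of signal scored.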

Read-out in experiment [17]: Interleukin-8 (IL8), CXCL8 (gene 3576)
Briefly: BSK_hDFCGF_IL8: BioMAP Diversity Plus: hDFCGF Assay for Interleukin-8 (IL8) Biomarker Activity (AID 2283058). The note with it: primary human foreskin fibroblasts; actives raise or lower the signal. In a few lines:
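hDFCGF human dermal fibroblasts; 24 h chemical exposure; IL-8 by ELISA; bidirectional curve fit vs DMSO baseline; gain or loss of signal scored.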

The nature of experiment [18]: BSK_hDFCGF_Proliferation: Cell Proliferation Assessment in the BioMAP Diversity Plus: hDFCGF Assay (AID 2283059).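 Further: curves fitted for both rise and fall of signal versus DMSO baseline.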 The note with it: primary human foreskin fibroblasts. The gist of the method: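 Steps: dose primary human dermal fibroblasts (foreskin); […] fix in 10% TCA; stain with 0.1% SRB; read 560 nm; fit gain or loss of signal against DMSO.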
Read-out in experiment [19]: Macrophage colony-stimulating factor (MCSF), CSF1 (gene 1435)
Nature of the experiment: BSK_hDFCGF_MCSF: BioMAP Diversity Plus: hDFCGF Assay for Macrophage colony-stimulating factor (MCSF) Biomarker Activity (AID 2283060). The note with it: primary human foreskin fibroblasts; actives raise or lower the signal. In a few lines:
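Human foreskin primary fibroblasts were treated with test chemical for 24 h, and M-CSF was then measured by ELISA. Data were fitted bidirectionally against DMSO as the negative control and activity baseline.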

Experiment [20] is described as follows: BSK_hDFCGF_SRB: Viability Assessment in the BioMAP Diversity Plus: hDFCGF Assay (AID 2283061).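 Further: cells exposed to compound for 24 h before the read.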 The note with it: primary human foreskin fibroblasts. The gist of the method:
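Human foreskin primary fibroblasts were treated with compound and assessed 24 h after dosing. Total protein was measured by sulforhodamine B staining (0.1% SRB after 10% TCA fixation, 560 nm read) as a cytotoxicity marker, with bidirectional fitting against DMSO baseline.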

What is called AC50 is the midpoint of the concentration-response curve, whichever way the signal moves. Turning to `CCCCCCCCCCCO`, the outcome in experiment [1], in experiment [2], in [3], in experiment [4], in [5] and in experiment [7] was inactive. Moreover, the outcome in [8], in experiment [9], in experiment [10], in experiment [11], in experiment [13] and in experiment [14] was inactive. Moreover, the result in experiment [16] was inactive. For the same molecule, the AC50 in experiment [6] is 33.5 µM (active); in [12] it was 36.8 µM (active); in experiment [15], 31.6 µM (active); in experiment [17], 32.4 µM (active); in [18] it was 20 µM (active); in [19] it was 29.8 µM (active). The AC50 in experiment [20] is 30 µM (active).

In the case of `CC1(C)NC(=O)N(c2ccc([N+](=O)[O-])c(C(F)(F)F)c2)C1=O`, the outcome in experiment [1], in experiment [2], in experiment [4], in experiment [5], in experiment [7] and in experiment [8] was inactive. Besides, the result in experiment [9], in experiment [10], in [11], in [12], in experiment [13] and in experiment [14] was inactive. Further, the outcome in [15], in experiment [16], in experiment [17], in [18], in [19] and in experiment [20] was inactive. Further, the AC50 in [3] and in experiment [6] was 11.8 µM (active) in each case.

With `Cc1oc2c(NC(=O)c3c(Cl)cccc3Cl)cccc2c1C(C)(C)O`, the outcome in [1], in experiment [2], in experiment [3], in [5], in experiment [7] and in experiment [8] was inactive. The outcome in [9], in [12], in experiment [13], in experiment [14], in experiment [17] and in experiment [19] was inactive. Moreover, the result in experiment [20] was inactive. The half-maximal activity concentration (AC50) in experiment [4] is 15.6 µM (active); in experiment [6] it was 20 µM (active); in [10], 26.5 µM (active); in experiment [11], 29.4 µM (active); in experiment [15] it was 20 µM (active); in [16], 17.3 µM (active). The AC50 in experiment [18] was 14.1 µM (active).

Regarding `Cc1ccc2oc(CN(Cc3ccccc3)C(=O)Nc3c(F)cc(F)cc3F)c(-c3ccc(Cl)cc3)c2c1`, the result in [1], in experiment [2], in experiment [3], in experiment [4], in experiment [5] and in experiment [6] was inactive. In addition, the result in experiment [7], in [8], in experiment [9], in experiment [10], in [11] and in experiment [13] was inactive. The result in [14], in [15], in [16], in [17], in experiment [18] and in experiment [19] was inactive. For the same molecule, in experiment [20], the outcome was inactive. The AC50 in [12] was 5.68 µM (active).

Take `CCCCCCCCCCCCO`: the AC50 in experiment [1] is 35 µM (active); in experiment [2] it was 31.5 µM (active); in experiment [3], 31.2 µM (active); in experiment [5], 34.7 µM (active); in experiment [6] it was 32.6 µM (active); in experiment [7], 31.3 µM (active). The AC50 in experiment [8] was 29.4 µM (active); in experiment [11], 32.3 µM (active); in experiment [12], 29.3 µM (active); in experiment [14], 31 µM (active); in experiment [15], 15.4 µM (active); in experiment [16] it was 19.8 µM (active). In addition, the AC50 is 37.4 µM (active) in [17], 26.5 µM (active) in [18], 33.4 µM (active) in experiment [19] and 30.6 µM (active) in [20]. Also, the outcome in [4], in [9], in experiment [10] and in experiment [13] was inactive.

Consider `CN(C)C(=O)C1(N2CCCCC2)CCN(CC[C@@]2(c3ccc(Cl)c(Cl)c3)CN(C(=O)c3ccccc3)CCO2)CC1`, for which the AC50 in experiment [1] is 32.4 µM (active); in experiment [2], 18.1 µM (active); in experiment [3], 31.3 µM (active); in experiment [4], 4.45 µM (active); in [5] it was 28.6 µM (active); in experiment [6] it was 15.7 µM (active). Also, the AC50 in experiment [7] is 29.9 µM (active); in experiment [8], 33.3 µM (active); in experiment [9] it was 27.2 µM (active); in experiment [10], 34.7 µM (active); in experiment [11], 31 µM (active); in experiment [12] it was 27.2 µM (active). Besides, the AC50 in [13] was 24.4 µM (active); in experiment [14], 30 µM (active); in experiment [15], 25.4 µM (active); in experiment [16] it was 9.57 µM (active); in experiment [17], 33.7 µM (active); in [18], 5.15 µM (active). The figures for the AC50 in experiment [19] and in experiment [20] were 20.8 µM (active) and 13.3 µM (active), respectively.
